High-throughput results from PubChem.
Vaccinia mCherry = inhibitors of vaccinia virus infection (mCherry reporter signal). Vaccinia virus mCherry reporter infection, fluorescence. Potency, µM (titrated, usually from 36.5 µM), most hits filed as inhibitors. actives 0.63% (n = 310,000). AID 720579; calls by dose curve; tested in A549 cells; also: nearly all actives have a fitted effect of over 35% in size
HCMV antiviral = human cytomegalovirus inhibition | activity change, negative = inhibition, % at 57.5 µM | AID 1259415 | HFF cells, HCMV-luciferase reporter, 72 h; active compounds read low | actives 4.5% (n = 410,000); in the data active = activity change below about -60%; inconclusive = no clear call, values can overlap the other calls; inactive = above about -39%
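Two compound doses tested in HFFs infected with HCMV-luciferase, MOI 1 PFU/cell, 72 h at 37C. Lysate luminescence read with OneGlo; data normalized against buffer-only and 10uM Salinomycin inhibitor controls.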
FMDV antiviral = antivirals against foot and mouth disease virus. FMDV antiviral cell-based qHTS. Potency, µM (top dose mostly 57.9 µM), hits mostly inhibitors. actives 1.2% (n = 410,000); calls by dose curve; tested in HEK293T cells; also: read-out not given here; nearly all actives have a fitted effect of over 45% in size
HCV inh = blocks hepatitis C virus; Huh7.5.1 HCVcc-Cre infection, luciferase reporter, 44 h; Potency, µM (titrated, usually from 41.8 µM), most hits filed as inhibitors; actives 3.4% (n = 340,000); active = well fitted inhibition curve with a large enough effect; inconclusive = small, poorly fitted or top-dose-only effect, or another doubt; inactive = no such curve, though single readings can be large or run the other way
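Infectious HCVcc-Cre (~0.5 moi) was added to cells just after compound, with cells seeded 4 h earlier at 1,000 per well. Luciferase activity after 44 h culture reported infection; substrate was incubated 15 min at room temperature before reading.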
Vaccinia Venus = inhibitors of vaccinia virus (Venus reporter) | Vaccinia virus Venus reporter expression, fluorescence | Potency, µM (highest dose often 36.5 µM), usual class: inhibitors | actives 0.46% (n = 330,000) | AID 720580; calls by dose curve; tested in A549 cells; also: nearly all actives have a fitted effect of over 30% in size
Of the large screens only hits and unclear results are named; the others gave an inactive call; ! = a repeat was not active. Rows were chosen to be rich in hits. Some 7.3% of all compounds tested hit in one or more screens of this group.

CCOc1ccccc1C1NC(=O)NC(C)=C1C(=O)OC1CCCCC1 (configuration not stated)	none (no result: FMDV antiviral)
Cc1cc(OCC(=O)NC2CC(C)(C)NC(C)(C)C2)c(C)cc1Br	HCV inh 10µM
O=C1NC[C@H](CCCCN2C[C@H](Cc3ccc(O)cc3)N(CCc3ccccc3)C(=O)C2=O)N(CCc2ccc(O)cc2)C1=O	none (no result: HCV inh)
CN(C)c1ccc(/C=C/c2cc[n+](C)cc2)cc1	HCMV antiviral -101, HCV inh 1.8µM
C=CCNC(=S)N/N=C/c1ccc(N(CC)Cc2ccccc2)cc1	Vaccinia mCherry inconclusive, FMDV antiviral inconclusive, HCV inh inconclusive, Vaccinia Venus inconclusive
CCC(=O)N1CCc2cc(Br)cc(S(=O)(=O)N3CCN(c4ccccc4OC)CC3)c21	none (no result: HCV inh)
Cc1ccc2nc(-c3ccc(N)cc3)sc2c1	Vaccinia mCherry inconclusive, FMDV antiviral 8.91µM, HCV inh inconclusive, Vaccinia Venus inconclusive
CC(=O)c1ccc(NC(=O)Nc2ccc(NS(=O)(=O)c3ccc(C)cc3)cc2)cc1	Vaccinia mCherry inconclusive, HCV inh 11µM, Vaccinia Venus inconclusive
O=C(COC(=O)c1cc(S(=O)(=O)N2CCCCC2)ccc1N1CCOCC1)c1ccc(Cl)cc1	HCV inh inconclusive
CC(=O)Oc1ccc(-c2csc(Nc3ccc(S(N)(=O)=O)cc3)n2)cc1	HCV inh inconclusive
O=C(NCCC1=CCCCC1)C1CCC(CNc2nc(=S)[nH]c3ccccc23)CC1 (configuration not stated)	Vaccinia mCherry inconclusive, HCMV antiviral -62, HCV inh inconclusive
COC(=O)c1ccccc1NC(=O)CSc1cc(-c2ccccc2)nc(C)n1	none (no result: HCV inh)
C[C@@H]1CN([C@@H](C)CO)C(=O)CCCn2nncc2CO[C@H]1CN(C)C(=O)OCc1ccccc1	none (no result: HCV inh)
O=S(=O)(c1nccs1)N1CCN(c2nc(-c3cccs3)nc3ccccc23)CC1	none (no result: HCMV antiviral, FMDV antiviral, HCV inh)
Cc1ccc2c(=O)n3c(nc2c1)C(Cc1ccc(O)cc1)NC(=O)c1cc2ccccc2cc1-3 (configuration not stated)	HCMV antiviral -65, FMDV antiviral inconclusive, Vaccinia Venus inconclusive (no result: HCV inh)
CCc1nc(N2CCCC2)c(C#N)c2c1CCCC2	HCMV antiviral -80
CC(C)c1ccc(OCC(=O)NC2CC(C)(C)NC(C)(C)C2)c(Br)c1	HCV inh 11.2µM (no result: Vaccinia mCherry, Vaccinia Venus)
O=C1NC(Cc2ccc(O)cc2)c2nc3ccc(Cl)cc3c(=O)n2-c2cc3ccccc3cc21 (configuration not stated)	HCMV antiviral -106, FMDV antiviral inconclusive, Vaccinia Venus inconclusive (no result: HCV inh)
Cc1ccc(NNC(=O)c2ccno2)cc1C	HCV inh inconclusive
COc1ccc(Cn2c(SCC#N)nc3ccc(N4CCOCC4)cc3c2=O)cc1	HCV inh 5µM
CC1(C)OC(=O)C2=C(CC(CCc3ccccc3)OC2c2ccc(Cl)c(Cl)c2)O1 (configuration not stated)	none (no result: Vaccinia mCherry, FMDV antiviral, HCV inh, Vaccinia Venus)
Cc1cc(OCCCCCNCCO)cc(C)c1Cl	HCMV antiviral inconclusive, HCV inh 12.6µM (no result: Vaccinia mCherry, Vaccinia Venus)
COc1ccccc1NC(=S)NNC(=O)c1cc(C)n(C)n1	none
C[C@@H](c1ccccc1)N1C[C@H](COCc2ccccc2)Oc2cc(N3CCC[C@@H]3CO)ccc2S1(=O)=O	none (no result: HCV inh)
O=[N+]([O-])c1cc(C(F)(F)F)cc([N+](=O)[O-])c1NCCNC(=S)Nc1ccc(Cl)c(Cl)c1	Vaccinia mCherry inconclusive, HCMV antiviral -93, HCV inh inconclusive, Vaccinia Venus inconclusive
Cc1snc(SCc2ccc(Cl)cc2)c1C#N	HCMV antiviral -100 (no result: Vaccinia mCherry, Vaccinia Venus)
COc1ccc2nc(N=Nc3ccc(O)c4ccccc34)sc2c1	HCMV antiviral -76, HCV inh inconclusive
C=CCSc1nc2ccccc2n1C(=O)/C=C/c1cc(OC)c(OC)c(OC)c1	HCMV antiviral -111, FMDV antiviral 8.9µM, HCV inh 6.3µM (no result: Vaccinia mCherry, Vaccinia Venus)
Cc1ccc(-c2c3c(=O)n(C)c(=O)n(C)c3c3c(C(F)(F)F)nc4ccccc4n23)cc1	none (no result: HCV inh)
COc1ccc(Cn2c(C(=O)O)c(CNCc3cccs3)c3ccc(C)cc32)cc1	HCMV antiviral -66 (no result: HCV inh)
Nc1cc(=O)[nH]c(SCC(=O)N2CCN(S(=O)(=O)c3ccc4ccccc4c3)CC2)n1	none
COc1ccc(/C=C(\C#N)C(=O)N2CCOCC2)cc1Br	none
Cc1cccc(C)c1OCC(O)CN1CCC(CN2C(=O)c3cccc4cccc(c34)C2=O)CC1 (configuration not stated)	FMDV antiviral 22µM, HCV inh inconclusive
COc1cc(NC(=O)Cn2nc(C(F)(F)F)c3c2CCC3)cc(OC)c1OC	FMDV antiviral inconclusive (no result: HCV inh)
CCCC(=O)NC(c1cccs1)c1cc([N+](=O)[O-])c2cccnc2c1O (configuration not stated)	Vaccinia mCherry inconclusive, HCMV antiviral -99.3, HCV inh inconclusive
CCc1ccc(NC(=O)CCn2cnc3ccccc3c2=O)cc1	none (no result: HCV inh)
CNS(=O)(=O)c1cc(-c2nnc(Nc3ccc(NC(C)=O)cc3)c3ccccc23)ccc1C	HCMV antiviral -66
CC1(C)CC(=O)C2=C(C1)NC1=C(C(=O)c3ccccc31)C2c1ccc(O)cc1 (configuration not stated)	Vaccinia mCherry inconclusive, FMDV antiviral inconclusive, Vaccinia Venus 11µM
O=C(Nc1ccc(N2CCN(C(=O)c3ccccc3)CC2)cc1)c1ccc2c(c1)OCO2	HCV inh 22µM (no result: Vaccinia mCherry, Vaccinia Venus)
CCC1CCCCN1S(=O)(=O)c1ccc(NC(=O)c2nc(S(C)(=O)=O)ncc2Cl)cc1 (configuration not stated)	Vaccinia mCherry inconclusive, HCMV antiviral -112.8, FMDV antiviral 31.6µM, HCV inh inconclusive, Vaccinia Venus inconclusive
CCN(CC(=O)Nc1cc(Cl)ccc1C)C(=O)CCS(=O)(=O)c1ccc(Cl)cc1	Vaccinia mCherry 11µM, HCV inh inconclusive, Vaccinia Venus inconclusive
Cc1ccc(S(=O)(=O)Nc2ccccc2C(=O)Nc2nc(-c3ccc(F)cc3)cs2)cc1	Vaccinia mCherry inconclusive, HCMV antiviral -103, HCV inh 6.3µM, Vaccinia Venus inconclusive
CCOc1cccc(/C=C/c2ccc3cccc(O)c3n2)c1O	HCMV antiviral -100, HCV inh 14µM
CN(c1ccccc1)S(=O)(=O)c1cccc(C(=O)N2CCN(c3ccccn3)CC2)c1	FMDV antiviral 40µM, Vaccinia Venus inconclusive (no result: Vaccinia mCherry)
CCCCNC(=O)C1CCC(CNc2nc(=S)[nH]c3ccccc23)CC1 (configuration not stated)	none
Cc1ccnc(NC(=O)CCC(=O)c2cccs2)c1	FMDV antiviral 14µM
CCc1ccc(CN2CCN(Cc3ccc(SC)cc3)CC2)cc1	HCMV antiviral inconclusive, FMDV antiviral inconclusive, HCV inh 10µM
CCOc1cccc(-c2nn(-c3ccccc3)cc2/C=C(/C#N)C(=O)NCCCn2ccnc2)c1	Vaccinia mCherry inconclusive, HCMV antiviral inconclusive, FMDV antiviral inconclusive, HCV inh 18µM, Vaccinia Venus inconclusive
O=C(c1ccco1)N1CCN(C(=O)c2ccc(-c3ccccc3Cl)o2)CC1	HCV inh 22µM (no result: Vaccinia mCherry, Vaccinia Venus)
CCCCn1nc(NC(=O)c2cccs2)c2cc3ccccc3nc21	HCV inh inconclusive (no result: Vaccinia mCherry, Vaccinia Venus)
OC(CN1CCOCC1)Cn1c(-c2cccc(Cl)c2)nc2ccccc21 (configuration not stated)	HCMV antiviral -102 (no result: Vaccinia mCherry, Vaccinia Venus)
O=C(CSc1nccn1-c1ccc(F)cc1)Nc1ccc2c(c1)OCO2	HCMV antiviral inconclusive (no result: Vaccinia mCherry)
CCn1c2c(c(=O)n3ncc(C(=O)Nc4ccc(C(=O)OC)cc4)c13)CN(Cc1ccc(OC)cc1)CC2	none (no result: HCV inh)
CCCCn1c(SCc2ccc(C(=O)OC)o2)nc2cc(S(N)(=O)=O)ccc21	HCV inh 2.51µM (no result: FMDV antiviral)
CCOc1ccc(CCNCc2c(C(=O)O)c(C)n(Cc3ccccc3F)c2C)cc1	none (no result: HCV inh)
CC(=O)N1CCc2cc(S(=O)(=O)Nc3ccc(C)cc3)ccc21	HCMV antiviral -64
O=C(NCCc1ccccc1)c1ccc2c(c1)OCCO2	HCMV antiviral -79, FMDV antiviral 1.8µM
O=C(CCN1C(=O)/C(=C/c2cccs2)SC1=S)N1CCCCC1	Vaccinia mCherry inconclusive, Vaccinia Venus inconclusive
